Assay outcomes as filed in PubChem.
TDP1 cell CPT = DT40-hTDP1 cell growth loss with CPT. chicken DT40 Tdp1-/-;hTDP1 cells + 20 nM CPT, ATP luminescence, 48 h. Potency, µM (doses to about 46.2 µM), for inactives: top-dose activity change, negative = growth inhibition, usual class: inhibitors. 12% of 420,000 active; note: potency is the fitted concentration of half-maximal effect; % is set by controls: 0 for no effect and ±100 for the full control effect; nearly all actives have a fitted effect of over 55% in size
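Chicken DT40 Tdp1-/- cells complemented with human TDP1, 400 cells/well, exposed to compounds plus 20 nM camptothecin for at least 48 h at 37 C; viability read as ATP content by CellTiter-Glo luminescence.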
Chronic BCR inh = blocks chronic active B-cell receptor signaling. Potency, µM (highest dose often 46.1 µM), for the others: at the highest dose activity change, negative = inhibition, hits mostly inhibitors. AID 493014. 0.05% of 340,000 active. ABC-DLBCL IkBa-CBG/CBR reporter, luminescence ratio, 4 h; active = well fitted inhibition curve with a large enough effect in the signal ratio, with a control signal flat, not every such curve was filed as active; inconclusive = small, poorly fitted or top-dose-only effect, or effect the other way, or a change in a side signal; the % refers to the signal ratio;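 note: potency is the fitted concentration of half-maximal effect; plate controls were basal doxycycline-induced cells for no effect and cells given 10 µM MG132 for full effect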
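Concentration-response series (up to 46 uM) were applied to TMD8 dual-reporter cells for 4 h at 37C with doxycycline. Green/red ratio, after filter-overlap correction, defined %Activity; red signal alone was normalised to basal cells and zero luminescence.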
MCF10A rerep = inducers of DNA re-replication in MCF 10A breast cells | MCF 10A DNA re-replication, Hoechst nuclear intensity, 48 h | Potency, µM (titrated, usually from 46.1 µM), for inactives: top-dose activity, positive = re-replication, most hits filed as activators | 2.9% of 350,000 active | AID 624296; note: potency is the fitted concentration of half-maximal effect; % of control where 0% means no effect; nearly all actives have a fitted effect of over 50% in size
IL-1B inflam inh = blocks inflammasome-driven IL-1 beta release; THP-1 LPS/ATP IL-1B secretion, AlphaLISA, 16 h; hits give low values; activity change, % at 57.5 µM; 4.7% of 360,000 active; AID 743279; in the data active = activity change below about -50%; inconclusive = mostly about -30% to -49%; note: % is set by controls: 0 for no effect and ±100 for the full control effect
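THP-1 cells pretreated 1 hr with compounds (up to 57.5 uM final), then stimulated with LPS (250 ng/mL final) plus ATP (1.25 mM final); secreted IL-1B measured by AlphaLISA after 16 hr, decreased signal indicating inhibition.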
SW480 rereplic = inducers of DNA re-replication in SW480 colon cancer cells | SW480 DNA re-replication, Hoechst DNA content imaging, 48 h | 1.8% of 340,000 active | Potency, µM (series often up to 46.1 µM), for inactives: top-dose re-replication activation, most hits filed as activators; note: potency is the fitted concentration of half-maximal effect; % of control where 0% means no effect; nearly all actives have a fitted effect of over 55% in size
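Cells (250 per well) received 23 nL compound or DMSO by pin tool and were kept 48 hr at 37 C, 5% CO2. Nuclei were then stained with Hoechst for 40 min and scanned for DNA content.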
TDP1 cell noCPT = qHTS for Inhibitors of human tyrosyl-DNA phosphodiesterase 1 (TDP1): qHTS in cells in absence of CPT | DT40 Tdp1-/- hTDP1 cells, no CPT, ATP luminescence, 48 h | Potency, µM (highest dose often 46.2 µM), for inactives: at the top dose activity change, negative = growth inhibition, actives largely listed as inhibitors | 15% of 420,000 active | AID 686978, 2013; note: potency is the fitted concentration of half-maximal effect; % is set by controls: 0 for no effect and ±100 for the full control effect; nearly all actives have a fitted effect of over 55% in size
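Compound effects on proliferation are scored in DT40 Tdp1-/-;hTDP1 cells in the absence of CPT. ATP levels (CellTiter-Glo luminescence) are recorded after a ≥48 hr, 37 °C incubation.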
* marks the source's active call; other numbers are inactive results; ? = inconclusive; . = no result given; [ ] = dose if it differs, or a comment. Rows were chosen to be rich in hits. Some 19% of all compounds tested hit in one or more screens of this group. Unless noted, calls come from the whole dose curve; as a rule, active = well fitted curve in the direction sought with a large enough effect; inconclusive = small, poorly fitted or top-dose-only effect, or another doubt; inactive = no such curve, though single readings can be large; an effect the other way counts as inactive or inconclusive.

SMILES | TDP1 cell CPT | Chronic BCR inh | MCF10A rerep | IL-1B inflam inh | SW480 rereplic | TDP1 cell noCPT
C#CCn1c(=NC(=O)c2ccc(Br)s2)sc2cc(NC(C)=O)ccc21 | 10% | 1% | 3% | 50 | . | 1%
Cc1cccc(CS(=O)(=O)c2ncc(Cl)c(C(=O)Nc3nc4ccc(F)cc4s3)n2)c1 | 2.3µM* | . | . | . | . | 2.3µM*
Cc1ccc2oc(=O)n(CCCOc3ccccc3Cl)c2c1 | 21µM* | . | . | . | . | ?
Cc1ccc(N(C)C(=O)C2CCN(S(=O)(=O)c3c(C)noc3/C=C/c3c(C)cc(C)cc3C)CC2)cc1 | ? | . | . | . | . | 21µM*
O=C(Nc1ccc(Br)cc1F)N1CC=C(c2c[nH]c3ccccc23)CC1 | 0.65µM* | . | . | . | . | 0.58µM*
COc1ccccc1/C=N/n1c(N)c(C(=O)NC2CCCCC2)c2nc3ccccc3nc21 | ? | -11% | 10µM* | -9 | 4.1µM* | ?
COc1cccc2c(N/N=C/c3ccccc3)cc(C)nc12 | -13% | -15% | 4% | 8 | -14% | 0%
CCOC(=O)c1c(C)n(-c2ccccc2)c2ccc(OC(=O)c3ccccc3Cl)cc12 | ? | . | . | . | . | 16µM*
COc1ccc(NC(=O)C[C@H]2C(=O)N(CCc3ccccc3)C[C@@H]2Cc2ccccc2)cc1 | -23% | . | . | -9 | . | ?
COc1ccc2nc(/N=C/c3cccc(OC)c3O)sc2c1 | -17% | -9% | -1% | 15 | 2% | -20%
CC1=C(C(=O)Nc2cccc(C(=O)N3CCC(C(N)=O)CC3)c2)SCCO1 | -2% | 2% | 1% | 14 | 1% | 2%
COc1ccc(CNC(=O)CCC(=O)N2CCN(S(=O)(=O)c3ccc(Cl)cc3)CC2)cc1 | -20% | -3% | 5% | 24 | ? | -15%
COc1ccc(-c2nn(C)c3sc(C(=O)NCc4ccco4)cc23)cc1OC | ? | -22% | -7% | -5 | -19% | 21µM*
CCCC1OC2C[C@@H]3[C@H]4CCC5=CC(=O)C=C[C@]5(C)[C@H]4C(O)C[C@]3(C)[C@]2(C(=O)CO)O1 (some centres undefined) | 11µM* | . | . | . | . | ?
CSc1ncccc1C(=O)N1CCCC(N2CCN(c3ccccc3C)CC2)C1 (centres undefined) | 16µM* | . | . | 1 | . | 9.2µM*
c1ccc(-c2nc3ccccc3[nH]2)cc1 | ? | ? | -5% | -23 | 104% | -18%
CN1C(=O)CCC(CCC(=O)O)(c2ccccc2O)C1=O (centres undefined) | 7% | 2% | -1% | 14 | 2% | -1%
COc1ccc(C)cc1NC(=O)c1nn(C)cc1Br | -18% | ? | 5% | -8 | -1% | ?
CC(C)c1ccc(NC(=O)c2ccc(NC3=NC4CS(=O)(=O)CC4S3)cc2)cc1 (centres undefined) | 2% | ? | 7% | 32 | -5% | 25%
CC(=O)N1CCN(C2c3cccc4cccc(c34)C2NS(=O)(=O)c2ccccc2)CC1 (centres undefined) | 3% | -6% | -8% | 20 | -2% | -22%
CCOC(=O)[C@H]1[C@H]2COc3ccc(OC)cc3[C@@H]2N2C(=O)CN(C)C(=O)[C@@]12C | -8% | -1% | -1% | -8 | -6% | -19%
O=C(Nc1ccccc1)NC1CCCc2ccccc21 (centres undefined) | ? | ? | -2% | -12 | 1.2µM* | 18µM*
Cc1ccc2nc(C3CCCCC3)c(Cc3ccccc3)n2c1 | 15µM* | . | . | -14 | . | 16µM*
COc1ccccc1NC(=O)C1=C(C)Nc2nnnn2C1c1ccccc1OC (centres undefined) | 6% | 5% | -4% | 20 | 3% | -8%
O=c1n(Cc2ccc(Cl)cc2)c2sc3c(c2c2ncnn12)CCCC3 | ? | -1% | ? | -20 | -5% | 15µM*
SMILES | TDP1 cell CPT | Chronic BCR inh | MCF10A rerep | IL-1B inflam inh | SW480 rereplic | TDP1 cell noCPT
CCO[C@@H]1OC(C(=O)N2CCCCCCC2)=C[C@H](c2csc3ccccc23)[C@H]1CCCO | 21µM* | -5% | ? | ? | -23%[9.22 µM] | 23µM*
COc1ccc(-c2nc3ccc(Br)cn3c2CC(C)(C)C)cc1OC | ? | . | . | 23 | . | ?
COc1ccc(-c2nc(-c3ccc(NC(=O)c4ccncc4)cc3)no2)cc1OC | 5.2µM* | -11% | 11% | -4 | 1% | 7.3µM*
COc1cccc(CN2CCC2(C)C(=O)Nc2ccc3c(c2)OCO3)c1F (centres undefined) | 23µM* | . | . | -28 | . | ?
CCOc1ccc(NC(=O)CSc2nc3ccsc3c(=O)n2CCC(C)C)cc1 | ? | -1% | . | . | . | ?
Cc1c(C(=O)OCC(=O)N(C)CC(=O)Nc2ccc(F)cc2)oc2ccccc12 | -11% | -9% | 16% | -17 | -5% | -21%
Fc1ccc(/C=N/NC(=S)Nc2ccc(Cl)cc2)cc1F | ? | ? | 1% | -5 | 4% | 23µM*
Cc1cc(-c2ccc(C)c(S(=O)(=O)Nc3cccc(C)n3)c2)on1 | 3% | . | . | . | . | ?
COc1cc(C=C(c2nc3ccccc3s2)c2nc3ccccc3s2)cc(OC)c1O | 23µM* | ? | ? | -82* | ? | ?
Cc1cc(NC(=O)CCCSc2nc(-c3ccco3)cc(C(F)(F)F)n2)no1 | 0% | 0% | 28% | 2 | -2% | -27%
N#C/C(=C\c1ccc(-c2ccc(C(=O)O)cc2)o1)c1nc2ccccc2[nH]1 | ? | ? | ? | 28 | -10% | ?
O=C(c1ccc(Cl)c(S(=O)(=O)N2CCCCCC2)c1)N1CCCC1 | ? | 1% | 6% | 48 | -54% | -19%
COc1ccc(Br)cc1CN1CCN(C(=O)c2ccc(OC)c(OC)c2)CC1 | ? | 5% | -6% | -7 | -3% | -28%
Cn1c(=O)n(Cc2ccccc2F)c(=O)c2c1nc1n2CCN1Cc1ccco1 | 3% | ? | 1% | 0 | -3% | -21%
C=C[C@@]1(C)C[C@H](OC(=O)CSC(C)(C)CNC(=O)[C@@H](N)C(C)C)[C@@]2(C)C(C)CC[C@@]3(CCC(=O)[C@@H]32)[C@H](C)[C@H]1O (some centres undefined) | 0.11µM* | . | 0% | . | 17% | 0.079µM*
COCCn1c(C)cc(C(=O)COc2cccnc2[N+](=O)[O-])c1C | ? | ? | ? | 26 | ? | -6%
O=C(NCC1CCCO1)c1ccc2c(c1)S(=O)(=O)c1ccccc1C2=O (centres undefined) | -15% | . | 2% | -20 | 5% | -23%
